{
  "source": "the supplement of paper PMC11634586",
  "note": "Structures can show the parent of a compound that is named as a salt.",
  "data": [
    {"test_system": "NCI-H1688", "experiment": "inhibition of cell viability relative to untreated control (fraction); higher = stronger growth inhibition, active = 0.5 or more", "conditions": "30 µM; 24 h", "summary_of_the_method": "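Compounds from a natural compound library (TargetMol) were tested at 30 µM on NCI-H1688 small cell lung cancer cells for 24 h at 37°C under 5% CO2. Cell Counting Kit-8 absorbance at 450 nm, read in triplicate, gave the viability. The values express inhibition of cell viability as a fraction relative to untreated cells.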", "values": [
      {"smiles": "O=C(/C=C/c1ccc(O)c(O)c1)O[C@@H]1C[C@](O)(C(=O)O)C[C@@H](O)[C@H]1O", "note": "[Chlorogenic Acid]", "inhibition of cell viability": "0.162 (inactive)"},
      {"smiles": "CC(C)(CO)[C@@H](O)C(=O)NCCC(=O)NCCSSCCNC(=O)CCNC(=O)[C@H](O)C(C)(C)CO", "note": "[D-Pantethine]", "inhibition of cell viability": "-0.262 (inactive)"},
      {"smiles": "COc1ccc2c(c1OC)C(=O)O[C@@H]2[C@H]1c2c(cc3c(c2OC)OCO3)CCN1C", "note": "[Noscapine hydrochloride]", "inhibition of cell viability": "0.323 (inactive)"},
      {"smiles": "O=c1c2ccccc2nc2n1CCc1c-2[nH]c2ccccc12", "note": "[Rutaecarpine]", "inhibition of cell viability": "-0.128 (inactive)"},
      {"smiles": "CC(C)C[C@@H](NC(=O)[C@H](C)NC(=O)CNC(=O)[C@@H](NC=O)C(C)C)C(=O)N[C@@H](C)C(=O)N[C@@H](C(=O)N[C@H](C(=O)N[C@H](C(=O)N[C@@H](Cc1c[nH]c2ccccc12)C(=O)N[C@H](CC(C)C)C(=O)N[C@@H](Cc1c[nH]c2ccccc12)C(=O)N[C@H](CC(C)C)C(=O)N[C@@H](Cc1c[nH]c2ccccc12)C(=O)N[C@H](CC(C)C)C(=O)N[C@@H](Cc1c[nH]c2ccccc12)C(=O)NCCO)C(C)C)C(C)C)C(C)C", "note": "[Gramicidin]", "inhibition of cell viability": "0.981 (active)"},
      {"smiles": "O=C1c2cccc(O)c2C(=O)c2c(O)cccc21", "note": "[Antrapurol]", "inhibition of cell viability": "0.783 (active)"},
      {"smiles": "OC[C@H]1O[C@H](O[C@H]2O[C@H](CO)[C@@H](O)[C@H](O)[C@H]2O)[C@H](O)[C@@H](O)[C@@H]1O", "note": "[D-(+)-Trehalose dihydrate]", "inhibition of cell viability": "0.249 (inactive)"},
      {"smiles": "C[C@H]1[C@H](C)CC[C@]2(C(=O)O)CC[C@]3(C)C(=CC[C@@H]4[C@@]5(C)CC[C@H](O)C(C)(C)[C@@H]5CC[C@]43C)[C@H]12", "note": "[Ursolic acid]", "inhibition of cell viability": "1.01 (active)"},
      {"smiles": "C=C(C)[C@@H]1CC[C@]2(C)CC[C@]3(C)[C@H](CC[C@@H]4[C@@]5(C)CC[C@H](O)C(C)(C)[C@@H]5CC[C@]43C)[C@@H]12", "note": "[Lupeol]", "inhibition of cell viability": "0.287 (inactive)"},
      {"smiles": "O=c1cc(-c2ccc(O)c(O)c2)oc2cc(O)cc(O)c12", "note": "[Luteolin]", "inhibition of cell viability": "0.794 (active)"},
      {"smiles": "COc1cc2c(cc1OC)-c1cc3ccc(OC)c(OC)c3c[n+]1CC2", "note": "[Palmatine chloride]", "inhibition of cell viability": "0.0401 (inactive)"},
      {"smiles": "O=C1O[C@H]([C@@H](O)CO)C(O)=C1OP(=O)(O)O", "note": "[Sodium L-ascorbyl-2-phosphate]", "inhibition of cell viability": "0.0357 (inactive)"},
      {"smiles": "O=C1c2cccc(O)c2C(=O)c2c(O)cc(CO)cc21", "note": "[Aloe-emodin]", "inhibition of cell viability": "0.373 (inactive)"},
      {"smiles": "C=C(NC(=O)C(=C)NC(=O)c1csc(C2=N[C@@H]3c4csc(n4)[C@H]4NC(=O)c5csc(n5)[C@H]([C@](C)(O)[C@@H](C)O)NC(=O)[C@H]5CSC(=N5)/C(=C/C)NC(=O)[C@H]([C@@H](C)O)NC(=O)c5csc(n5)[C@]3(CC2)NC(=O)[C@H](C)NC(=O)C(=C)NC(=O)[C@H](C)NC(=O)[C@H]([C@@H](C)CC)N[C@@H]2C=Cc3c([C@H](C)O)cc(nc3[C@H]2O)C(=O)O[C@@H]4C)n1)C(N)=O", "note": "[Thiostrepton]", "inhibition of cell viability": "0.943 (active)"},
      {"smiles": "CC(C)[C@@H](C)/C=C/[C@@H](C)[C@H]1CC[C@H]2C3=CC=C4C[C@@H](O)CC[C@]4(C)[C@H]3CC[C@]12C", "note": "[Ergosterol]", "inhibition of cell viability": "-0.172 (inactive)"},
      {"smiles": "CC(=O)O[C@H]1C[C@@]2(C)[C@@H](C[C@@H](O)[C@H]3[C@@]4(C)CC[C@@H](O)[C@@H](C)[C@@H]4CC[C@@]32C)/C1=C(\\CCC=C(C)C)C(=O)O", "note": "[Fusidine]", "inhibition of cell viability": "-0.0194 (inactive)"},
      {"smiles": "O=c1c(O)c(-c2ccc(O)c(O)c2)oc2cc(O)cc(O)c12", "note": "[Quercetin]", "inhibition of cell viability": "0.68 (active)"},
      {"smiles": "O=c1cc(-c2ccccc2)oc2cc(O)c(O)c(O)c12", "note": "[Baicalein]", "inhibition of cell viability": "0.728 (active)"},
      {"smiles": "CC(C)C1=CC2=CC[C@@H]3[C@](C)(CCC[C@@]3(C)C(=O)O)[C@H]2CC1", "note": "[Abietic Acid]", "inhibition of cell viability": "0.0466 (inactive)"},
      {"smiles": "C=C1C(=O)O[C@@H]2C[C@@]3(C)CCC[C@H](C)C3=C[C@H]12", "note": "[Helenine]", "inhibition of cell viability": "0.789 (active)"},
      {"smiles": "CC1(C)CC[C@]2(C(=O)O)CC[C@]3(C)C(=CC[C@@H]4[C@@]5(C)CCC(=O)C(C)(C)[C@@H]5CC[C@]43C)[C@@H]2C1", "note": "[Oleanonic Acid]", "inhibition of cell viability": "0.342 (inactive)"},
      {"smiles": "CC1(C)C2CC[C@@]3(C)[C@@H](C(=O)C=C4[C@@H]5C[C@](C)(C(=O)O)CC[C@@]5(C)CC[C@@]43C)[C@]2(C)CC[C@H]1O", "note": "(some centres not stated) [Glycyrrhetinic acid(Enoxolone)]", "inhibition of cell viability": "-0.198 (inactive)"},
      {"smiles": "Cc1ncc(C[n+]2csc(CCO)c2C)c(N)n1", "note": "[Thiamine hydrochloride]", "inhibition of cell viability": "-0.123 (inactive)"},
      {"smiles": "Cn1c(=O)c2c(ncn2C)n(C)c1=O", "note": "[Caffeine]", "inhibition of cell viability": "0.0548 (inactive)"},
      {"smiles": "COC(=O)c1ccc(O)c(OC)c1", "note": "[Methyl Vanillate]", "inhibition of cell viability": "-0.221 (inactive)"},
      {"smiles": "COc1ccc(-c2oc3c(CC=C(C)C)c(O[C@@H]4O[C@H](CO)[C@@H](O)[C@H](O)[C@H]4O)cc(O)c3c(=O)c2O[C@@H]2O[C@@H](C)[C@H](O)[C@@H](O)[C@H]2O)cc1", "note": "[Icariin]", "inhibition of cell viability": "0.041 (inactive)"},
      {"smiles": "OC[C@H]1O[C@@H](Oc2ccc(O)cc2)[C@H](O)[C@@H](O)[C@@H]1O", "note": "[Arbutin]", "inhibition of cell viability": "-0.263 (inactive)"},
      {"smiles": "C[C@H]1[C@H](C)CC[C@]2(C(=O)O)CC[C@]3(C)C(=CC[C@@H]4[C@@]5(C)C[C@@H](O)[C@H](O)[C@@](C)(CO)[C@@H]5CC[C@]43C)[C@H]12", "note": "[Asiatic acid]", "inhibition of cell viability": "0.00351 (inactive)"},
      {"smiles": "O=C(O)[C@H](O)Cc1ccc(O)c(O)c1", "note": "[Danshensu]", "inhibition of cell viability": "0.318 (inactive)"},
      {"smiles": "CC1=CC(=O)CC(C)(C)C1=O", "note": "[Ketoisophorone]", "inhibition of cell viability": "-0.175 (inactive)"},
      {"smiles": "COc1ccc2cc1Oc1ccc(cc1)C[C@H]1c3c(cc4c(c3Oc3cc5c(cc3OC)CCN(C)[C@@H]5C2)OCO4)CCN1C", "note": "[Cepharanthine]", "inhibition of cell viability": "1.01 (active)"},
      {"smiles": "COc1cc(/C=C/C(=O)O)ccc1O", "note": "[Ferulic Acid]", "inhibition of cell viability": "0.0447 (inactive)"},
      {"smiles": "N[C@@H](Cc1ccc(O)c(O)c1)C(=O)O", "note": "[Levodopa]", "inhibition of cell viability": "0.167 (inactive)"},
      {"smiles": "CC1(C)CCC[C@]2(C)[C@H]3CC(=O)O[C@]3(C)CC[C@@H]12", "note": "[Sclareolide]", "inhibition of cell viability": "0.206 (inactive)"},
      {"smiles": "Cc1cc2nc3c(=O)[nH]c(=O)nc-3n(C[C@H](O)[C@H](O)[C@H](O)COP(=O)(O)O)c2cc1C", "note": "[Flavin mononucleotide]", "inhibition of cell viability": "0.0137 (inactive)"},
      {"smiles": "Cc1cc(O)cc(O[C@@H]2O[C@H](CO)[C@@H](O)[C@H](O)[C@H]2O)c1", "note": "[Orcinol glucoside]", "inhibition of cell viability": "0.0244 (inactive)"},
      {"smiles": "Cn1cnc2c1c(=O)[nH]c(=O)n2C", "note": "[Theobromine]", "inhibition of cell viability": "0.0986 (inactive)"}
    ]}
  ]
}
